Results on 34 molecules are retold here after PubChem BioAssay (NCATS).

“And” between values parts separate entries of the source, which are not always exact repeats. Equal values may be shown once. Results filed as inconclusive are left out. The source made the active and inactive calls. The call rests on the fitted dose curve; in most records, active means well fitted curve in the direction sought with a large enough effect; inconclusive means small, poorly fitted or top-dose-only effect, or another doubt; inactive means no such curve, though single readings can be large; an effect the other way counts as inactive or inconclusive.

In test [1] the target is N-terminal Xaa-Pro-Lys N-methyltransferase 1 (Homo sapiens) (UniProt Q9BV86). Put plainly: qHTS Assay for Inhibitors of N-terminal methyltransferase 1 (NTMT1): LOPAC validation of the NTMT1 SAHH-coupled ThioGlo3 Assay (AID 1347143).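 Further: SAH from peptide methylation measured as thiol fluorescence via SAHH coupling and ThioGlo3; potency means the concentration at half of the fitted maximal effect; nearly all actives have a fitted effect of over 70% in size.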 Put shortly:
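Recombinant human NTMT1 (125nM) was pre-incubated 1 min at room temperature with compounds over a concentration range, then a mix of 100uM SAM, 10uM SAHH and 15uM ThioGlo3 (concentrations in added reagent) was added. ThioGlo3 fluorescence (ex 340/em 450nm) after 30 min was normalized to the initial reading.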
Background: qHTS replaces the single test concentration by a dilution series.

A further test addresses Furin (Homo sapiens) (UniProt P09958). Put plainly: Furin counterscreen qHTS for Zika virus inhibitors (AID 1347149). Further: nearly all actives have a fitted effect of over 70% in size. Further: potency means the concentration at half of the fitted maximal effect. In a few lines: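 Fluorogenic cleavage of BOC-RVRR-AMC (2 microM final, Km ~15 µM) was monitored (ex 340, em 450 nm) at 37C after 15 min RT preincubation of 5 nM furin with compounds in HEPES pH 7.0 buffer with CaCl2 and Triton X-100. Percent inhibition was fitted to a 4-parameter Hill curve.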
For orientation: A counterscreen serves to expose hits that act by an unwanted route or on another target.

Test [2] concerns Zika virus NS2B-NS3 protease (unlinked). The experiment in a line: Optimization of GU AMC qHTS for Zika virus inhibitors: Unlinked NS2B-NS3 protease assay (AID 1347151). Further: nearly all actives have a fitted effect of over 80% in size. Further: potency means the concentration at half of the fitted maximal effect. Put shortly:
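In this qHTS, compounds acted on 25 nM unlinked Zika NS2B–NS3 in pH 8.0 Tris/Tween buffer. Cleavage of an AMC peptide ran 15 min at room temperature, to about 20% conversion.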

A short description of test [3]: qHTS of pediatric cancer cell lines to identify multiple opportunities for drug repurposing: Confirmatory screen for Saos-2 cells (AID 1347127). Further: nearly all actives have a fitted effect of over 60% in size. In a few lines: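 Viability after 48 h compound treatment at 37C, 500-1,000 cells/well, read as ATP luminescence with CellTiter-Glo. Primary screens used 11-point (MIPE, 0.78 nM-46 µM) or 8-point (NPC, 0.59 nM-46 µM) final concentrations; follow-up screens used 11-point dilutions.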

Test [4] relates to Zika virus NS2B-NS3 protease (linked construct). Put plainly: Confirmatory screen NINDS AMC qHTS for Zika virus inhibitors (AID 1347152). Further: potency means the concentration at half of the fitted maximal effect; nearly all actives have a fitted effect of over 70% in size. As to conditions: Purified linked NS2B-NS3, AMC substrate fluorescence. The source says:
Assay Submitters (PI): Avindra Nath, Ph.D., National Institute of Neurological Disorders and Stroke (NINDS), Bethesda, MD Radhakrishnan Padmanabhan, Ph.D., Georgetown University (GU), Washington D.C. Zika Virus causes congenital defects, including microcephaly and is associated with Guillain-Barre syndrome, eningoencephalitis and myelitis in infected adult. […] Using a target-based approach, we hope to establish a screening paradigm to uncover novel, cell-active NS2B-NS3 protease (Zika Virus) specific inhibitors from NCATS' collection of small molecules using qHTS. […] Four assay panel was created to identify potential Zika Virus inhibitors. Namely, (1) GU unlinked NS2B-NS3 AMC tagged protease qHTS, (2) GU unlinked NS2B-NS3 Rhodamine tagged protease qHTS, (3) NINDS linked NS2B-NS3 AMC tagged protease qHTS, (4) NINDS linked NS2B-NS3 Rhodamine tagged protease qHTS. Active compounds were re-acquired and re-screened to confirm inhibition. Inhibitors were further screened against various confirmatory and counterscreens in dose response format. Early Translation Branch (ETB) National Center for Advancing Translational Sciences (NCATS), Rockville, MD National Institute of Health (NIH), Bethesda, Maryland
Materials: For the linked assay, Nath lab (NINDS) provided the purified linked NS2B-NS3 protease which is consists of hydrophilic domain of NS2B linked to the NS3 protease domain by a flexible (-[…]-) linker. Control compound aprotinin is obtained from Thermo Scientific (#78432; Waltham, Massachusetts). NS2B-NS3 AMC substrate (Bz-Nle-Lys-Arg-Arg-AMC; Nle-KRR-AMC) purchased from Bachem (#I-1995; Torrance, CA). Ac-VKTGKR-AMC purchased from Genscript or Bachem, Ac-FAAGKR-AMC purchased from Genscript, Ac-GLVKRR-AMC purchased from Genscript, Ac-LKKR-AMC purchased from Genscript. NINDS AMC linked NS2B-NS3 protease qHTS protocol: Briefly, 3 microL of Zika virus linked NS2B-NS3 protease (1 nM for linked final concentration), in assay buffer (10 mM Tris-HCl pH 8.0 with 0.01% Tween 20) was dispensed into a 1,536-well solid-bottom black plate (Greiner Bio One, Monroe, NC). Twenty-three nL of compounds (final concentration range 7.28 nM to 114 microM) or control Aprotinin (final concentration range 3.47 nM to 114 microM) were transferred via Wako Pin-tool (Wako Automation, Richmond, VA). Samples were incubated (room temperature, protected from light) for 15 minutes followed by a 1 microL AMC substrate addition of (final concentration of 10 microM; Km = 18.3 µM). Plates were then read immediately on a ViewLux High-throughput CCD imager (PerkinElmer, Waltham, MA) equipped with standard UV fluorescence optics (340(30) nm excitation, 450(20) nm emission) then incubated (room temperature, protected from light) for 15 minutes (~20% conversion). The change in fluorescence intensity over the 15-minute reaction period was normalized against no-inhibitor and no-enzyme controls and the resulting percent inhibition data were fitted to a 4-parameter Hill equation. Aprotinin was used as the intraplate control.

The test system of test [5] is Zika virus NS2B-NS3 protease. The experiment in a line: Primary screen GU AMC qHTS for Zika virus inhibitors (AID 1347154). Further: nearly all actives have a fitted effect of over 70% in size. Further: potency means the concentration at half of the fitted maximal effect. In a few lines: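 Unlinked Zika NS2B hydrophilic domain–NS3 protease complex at 25 nM in 10 mM Tris-HCl pH 8.0, 0.01% Tween 20, with an AMC peptide substrate. Fluorescence change (340/450 nm) over 15 min at room temperature, normalized to controls, fitted to 4-parameter Hill.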

The test system of test [6] is Zika virus NS2B-NS3 protease (unlinked complex). Put plainly: Confirmatory screen GU AMC qHTS for Zika virus inhibitors (AID 1347153). As to conditions: Recombinant NS2B-NS3 protease, AMC substrate fluorescence. In a few lines:
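Noncovalent NS2B hydrophilic domain/NS3 protease complex (25 nM) in 10 mM Tris-HCl pH 8.0, 0.01% Tween 20 was preincubated 15 min at room temperature with compounds. Then 10 µM AMC substrate (Km 18.3 µM) was added; fluorescence was read over 15 min and fitted to a 4-parameter Hill equation.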

Test [7] can be described thus: Confirmatory screen GU Rhodamine qHTS for Zika virus inhibitors qHTS (AID 1347157). Further: nearly all actives have a fitted effect of over 70% in size. Further: potency means the concentration at half of the fitted maximal effect. In a few lines:
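Buffer 10 mM Tris-HCl pH 8.0, 0.01% Tween 20. Unlinked protease 25 nM; compound preincubation 15 min, RT, protected from light. Substrate Rhod110, 1.5 microM; ~15% conversion in 15 min.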

Sequence of Furin (Homo sapiens) (P09958 whole entry, looked up): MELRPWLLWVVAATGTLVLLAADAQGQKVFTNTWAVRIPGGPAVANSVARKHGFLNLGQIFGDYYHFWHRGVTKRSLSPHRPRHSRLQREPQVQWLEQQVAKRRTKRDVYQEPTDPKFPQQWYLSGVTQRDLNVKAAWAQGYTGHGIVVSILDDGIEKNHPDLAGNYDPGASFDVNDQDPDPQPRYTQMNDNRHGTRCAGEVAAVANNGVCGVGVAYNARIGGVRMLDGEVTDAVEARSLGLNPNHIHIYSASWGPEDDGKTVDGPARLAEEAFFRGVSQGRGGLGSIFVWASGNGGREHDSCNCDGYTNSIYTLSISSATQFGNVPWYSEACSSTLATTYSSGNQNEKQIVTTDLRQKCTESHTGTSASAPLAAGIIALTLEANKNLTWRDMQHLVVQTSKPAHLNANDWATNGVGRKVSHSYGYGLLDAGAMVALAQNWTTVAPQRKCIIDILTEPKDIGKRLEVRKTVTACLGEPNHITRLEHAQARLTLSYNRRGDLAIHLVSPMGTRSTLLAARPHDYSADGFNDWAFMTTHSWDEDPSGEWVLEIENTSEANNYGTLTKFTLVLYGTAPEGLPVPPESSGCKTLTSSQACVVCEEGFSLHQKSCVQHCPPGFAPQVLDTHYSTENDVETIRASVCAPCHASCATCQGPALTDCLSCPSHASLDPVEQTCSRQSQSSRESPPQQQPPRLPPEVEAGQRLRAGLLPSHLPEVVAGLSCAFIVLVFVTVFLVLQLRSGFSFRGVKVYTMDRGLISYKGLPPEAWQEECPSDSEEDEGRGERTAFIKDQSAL
Sequence of N-terminal Xaa-Pro-Lys N-methyltransferase 1 (Homo sapiens) (Q9BV86 whole entry, looked up): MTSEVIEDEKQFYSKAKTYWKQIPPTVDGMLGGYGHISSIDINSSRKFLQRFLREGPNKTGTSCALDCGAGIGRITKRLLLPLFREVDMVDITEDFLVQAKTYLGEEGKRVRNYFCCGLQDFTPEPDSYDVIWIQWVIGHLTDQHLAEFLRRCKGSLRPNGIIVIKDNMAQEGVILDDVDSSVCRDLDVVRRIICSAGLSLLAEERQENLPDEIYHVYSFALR

On to `O=c1cc(-c2ccc(O)cc2)oc2cc(O)cc(O)c12`, for which the Potency in test [1] was 89.1 µM (active).
Consider `CC(=O)Nc1ccc([C@H](C)C(=O)Nc2ncc(C(C)C)s2)cc1`, for which the Potency result (with Furin (Homo sapiens); in test [2]) was “inactive” throughout.
For the molecule `COc1cccc(-c2cc(=O)c3ccccc3o2)c1N`, in test [2], the Potency entry is “inactive”.
For `CCCCCCCCCCCC1=C(O)C(=O)C=C(O)C1=O`, the Potency result in test [3] is “inactive”.
The same measure, in the same setting: then `COc1ccc2c(Oc3ccc(NC(=O)c4c(C)n(CC(C)(C)O)n(-c5ccccc5)c4=O)cc3F)ccnc2c1`, with “inactive”.
As for `Cc1cc(OCCCc2c(C(=O)O)n(Cc3cccnc3)c3c(-c4c(COc5ccc(N6CCN([S+](C)(=O)[O-])CC6)cc5)nn(C)c4C)cccc23)cc(C)c1Cl`, the Potency with Furin (Homo sapiens) is 21.5 µM (active).
On to `NC(=O)c1cccc2[nH]c(-c3ccc([C@H]4CCCN4)cc3F)nc12`, for which the Potency was 21.5 µM (active) with Furin (Homo sapiens), 27.1 µM (active) in test [4] and 24.1 µM (active) in test [5].
`CS(=O)c1ccc(-c2nc(-c3ccc(F)cc3)c(-c3ccncc3)[nH]2)cc1` (configuration not stated): the Potency with Furin (Homo sapiens) is 24.1 µM (active) and 21.5 µM (active); in test [4], 24.1 µM (active); in test [6], 21.5 µM (active); in test [5], 26.7 µM (active) and 17.5 µM (active).
With `COc1cccc2c1CCCC2CCCN1CCN(C2CCCCC2)CC1` (configuration not stated), in test [5], the Potency result was “inactive”.
For the molecule `Nc1ncnc2ccccc12`, the Potency entry in test [5] was “inactive”.
On the same count and under the same terms, then `CC#CCn1c(N2CCC[C@@H](N)C2)nc2c1c(=O)n(Cc1nc(C)c3ccccc3n1)c(=O)n2C`, with “inactive”; and `CCOC(CN1C(=O)[C@](CC(=O)Nc2ccc(C)cc2)(NC(=O)Nc2ccc(C)cc2)c2ccccc21)OCC`, with “inactive”; and `Cc1ccc(/C=N/NC(=O)c2ccccc2Oc2ccccc2)o1`, with “inactive”.
Same read-out and setting: the value for `C[C@@H]1CCN(C(=O)CC#N)C[C@H]1N(C)c1ncnc2[nH]ccc12` was “inactive”.
As for `CC/C(=C(\c1ccccc1)c1ccc(OCCN(C)C)cc1)c1ccccc1`, the Potency result in test [2] and in test [5] was “inactive” each time.
For the molecule `O=C(NC1CCOCC1)c1ccc(-c2cc(-c3cn[nH]c3-c3ccccn3)ccn2)cc1`, the Potency result in test [5] is “inactive”.
Regarding `O=C(O)c1c(Cl)c(Cl)c(Cl)c(Cl)c1-c1c2cc(I)c(=O)c(I)c-2oc2c(I)c(O)c(I)cc12`, the Potency result (with Furin (Homo sapiens); in test [7]) was “inactive” each time.
As to `O=c1cc(-c2ccccc2)oc2cc(O)c(O)c(O)c12`, the Potency in test [2] is 2.71 µM (active). The Potency entry in test [5] was “inactive”.
On to `COc1cc2c(cc1OC)CN(CCc1ccc(NC(=O)c3cc(OC)c(OC)cc3NC(=O)c3cnc4ccccc4c3)cc1)CC2`, for which the Potency result in test [5] is “inactive”.
For the molecule `CCn1cc(C(=O)O)c(=O)c2ccc(C)nc21`, the Potency entry in test [2] and in test [5] was “inactive” in each case.
Regarding `CC=CCC(C)C(O)C1C(=O)NC(CC)C(=O)N(C)CC(=O)N(C)C(CC(C)C)C(=O)NC(C(C)C)C(=O)N(C)C(CC(C)C)C(=O)NC(C)C(=O)NC(C)C(=O)N(C)C(CC(C)C)C(=O)N(C)C(CC(C)C)C(=O)N(C)C(C(C)C)C(=O)N1C` (configuration not stated), in the test with Furin (Homo sapiens), the Potency was 0.0152 µM (active). The Potency result in test [2] and in test [5] was “inactive” in each case.
On to `NCCS`, for which the Potency result in test [2] and in test [5] was “inactive” in each case.
Regarding `Clc1ccc(-c2nc3sccn3c2C=NOCc2ccc(Cl)c(Cl)c2)cc1`, the Potency result in test [5] was “inactive”.
In the case of `C[C@H](NC(=O)C(=O)Nc1ccccc1C(C)(C)C)C(=O)N[C@@H](CC(=O)O)C(=O)COc1c(F)c(F)cc(F)c1F`, the Potency result (in the test with Furin (Homo sapiens); in test [2]; in test [5]) was “inactive” each time.
For the molecule `Cc1nc(N)sc1-c1ccnc(Nc2ccc(N3CCOCC3)cc2)n1`, the Potency result in test [5] is “inactive”.
Same read-out and setting: then `CCOc1ccc(Nc2nc(-c3c(C)nc4ccccn34)cs2)cc1`, with “inactive”.
Consider `COc1ccc2cc(-c3nc(-c4ccc(S(C)=O)cc4)[nH]c3-c3ccncc3)ccc2c1` (configuration not stated), for which the Potency with Furin (Homo sapiens) is 3.83 µM (active); in test [4], 17.1 µM (active); in test [6] it was 17.1 µM (active); in test [5], 17.1 µM (active).
Regarding `CC1(C)CCC(CN2CCN(c3ccc(C(=O)NS(=O)(=O)c4ccc(NCC5CCOCC5)c([N+](=O)[O-])c4)c(Oc4cnc5[nH]ccc5c4)c3)CC2)=C(c2ccc(Cl)cc2)C1`, the Potency result in the test with Furin (Homo sapiens) was “inactive”. Further, the Potency in test [4] was 6.07 µM (active) and 10.8 µM (active); in test [6], 8.57 µM (active); in test [7], 1.21 µM (active).
For the molecule `COc1ccc(Cc2nccc3cc(OC)c(OC)cc23)cc1OC`, the Potency result in test [2] was “inactive”.
As for `NC(=O)c1ccc2nc(-c3ccc(Oc4ccc(Cl)cc4)cc3)[nH]c2c1`, the results for the Potency (in the test with Furin (Homo sapiens); in test [4]; in test [5]) were 34 µM (active), 34.1 µM (active) and 24.1 µM (active), respectively.
Regarding `Cc1ccccc1C(C(=O)NC1CCCCC1)N(C(=O)Cn1ccnc1C)c1cccc(F)c1` (configuration not stated), the Potency entry in test [5] was “inactive”.
Same read-out and setting: the value for `O=C(N[C@@H](c1ccccc1)[C@@H]1CCCCN1)c1cccc(C(F)(F)F)c1Cl` was “inactive”; that for `O=C(O)c1cc(-c2ccccc2)nc2ccccc12` was “inactive”.
With `C[C@H]1[C@H](NC(=O)C(=NOC(C)(C)C(=O)O)c2csc(N)n2)C(=O)N1S(=O)(=O)O`, the Potency result in test [5] was “inactive”.
